The list shows a part of the results.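 The calls were made as follows: active = fluorescence response below 15%; inactive = the rest.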
Test: yeast superoxide dye artefact check – S. cerevisiae BY4741, flow cytometry, artefact control for yeast caloric restriction mimetic project (AID 435000);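 also: percent of the mean fluorescence averaged over all compound wells on the plate; lower means stronger quenching of DHE signal or ROS scavenging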
Conditions: S. cerevisiae BY4741, DHE fluorescence, at 10 µM, active compounds read low

Fluorescence response, inactive:
Cc1cc2oc(C(=O)Nc3c(C)n(C)n(-c4ccccc4)c3=O)c(C)c2cc1Cl 95.3%, CC1CCCN(S(=O)(=O)c2ccc(C(=O)Nc3nnc(-c4ccncc4)o3)cc2)C1 (configuration not stated) 109%, COc1cccc(NC(=O)NCCN2CCCCC2)c1 93.8%, Cc1ccc(NC(=O)Cn2nc(C)c3ccccc3c2=O)c(C)c1 110%, O=C(Nc1cccc(Cl)c1Cl)c1ccccc1NC(=O)C1CC=CCC1C(=O)O (configuration not stated) 89.9%, Cc1ccc(-c2nc(CSCC(=O)NC3CCN(Cc4ccccc4)CC3)c(C)o2)cc1 94.6%, O=C(CSc1ccc(-c2ccc(-n3cccn3)cc2)nn1)Nc1ccc([N+](=O)[O-])cc1 88.8%, Cc1ccc(-c2nn(C(C)(C)C)c3ncnc(N)c23)cc1 99.5%, CCn1c2ccccc2c2cc(NC(=O)CNC)ccc21 112%, CC(C)(C)NC(=O)COc1ccc(CNc2ccc3[nH]c(=O)[nH]c3c2)cc1 94.4%, O=C(Nc1ccccc1N1CCCC1)c1ccc2ccccc2c1 103%, NC(=S)Nc1c(Cl)cccc1Cl 97.4%, CC(=O)C[C@@H](O)CC(=O)[C@H]1OC(=O)CCCCCCc2ccccc21 113%, CC(=O)NC1=NN(C(C)=O)C(C)(CCS(=O)(=O)c2ccc(Cl)c(Cl)c2)S1 (configuration not stated) 112%, Cc1ccc(-c2nc(CS(=O)CC(=O)N3CCN(c4ncccn4)CC3)c(C)o2)cc1 (configuration not stated) 95.7%, Cc1cc(=O)n2[nH]c(-c3cccc(Cl)c3)cc2n1 92.6%, Cc1ccc(C23CC4CC(CC(C(=O)NCC(=O)O)(C4)C2)C3)cc1 94.6%, O=C(O)c1ccc(F)c(S(=O)(=O)Nc2ccccc2)c1 90.9%, O=C(CN1CCN(c2ccccn2)CC1)Nc1ccc(Br)cc1 97%, COC(=O)CNC(=O)c1ccc(OC2CCN(C(=O)C3CC3)CC2)cc1 113%, COc1ccc(C)cc1S(=O)(=O)Nc1cccc(Cl)c1Cl 102%, Cc1ccccc1NC(=O)NCC1CCN(Cc2cccc(Cl)c2)CC1 101%
